The supplement of paper PMC7411054
Where a name gives a salt, the structure may show the parent alone.

Tests used:
Test in all cases: phenotypically active (imaging signature differs from DMSO and reproducible) at any of 0.3-9 uM (binary (1 = active, 0 = inactive)); higher = active
Conditions in all cases: treatment time: 24 h
A549-ACTB-RAB5A = tested on: A549-ACTB-RAB5A
Summary of the method: (§1)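 Fifteen gene-edited A549, HepG2 and WPMY1 reporter lines (BFP segmentation plus GFP and RFP/FusionRed markers) were treated at 0.3, 1, 3 or 9 µM for 24 h, four wells each, then imaged live. Live-cell features per well were normalised to DMSO control wells. Deviation required ≥3 of 4 wells beyond the 95th percentile of DMSO Euclidean distances, and reproducibility required median replicate Pearson correlation above the 95th percentile of non-replicates. Phenotypic activity needed both criteria.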

A549-CANX-COX4 = tested on: A549-CANX-COX4
Summary of the method: as §1

A549-GM130-SQSTM1 = tested on: A549-GM130-SQSTM1
Summary of the method: as §1

A549-TP53BP1-CLTA = tested on: A549-TP53BP1-CLTA
Summary of the method: as §1

A549-TUBA1B-RELA = tested on: A549-TUBA1B-RELA
Summary of the method: as §1

HepG2-ACTB-RAB5A = tested on: HepG2-ACTB-RAB5A
Summary of the method: as §1

HepG2-CANX-COX4 = tested on: HepG2-CANX-COX4
Summary of the method: as §1

HepG2-GM130-SQSTM1 = tested on: HepG2-GM130-SQSTM1
Summary of the method: as §1

HepG2-TP53BP1-CLTA = tested on: HepG2-TP53BP1-CLTA
Summary of the method: as §1

HepG2-TUBA1B-RELA = tested on: HepG2-TUBA1B-RELA
Summary of the method: as §1

WPMY1-ACTB-RAB5A = tested on: WPMY1-ACTB-RAB5A
Summary of the method: as §1

WPMY1-CANX-COX4 = tested on: WPMY1-CANX-COX4
Summary of the method: as §1

WPMY1-GM130-SQSTM1 = tested on: WPMY1-GM130-SQSTM1
Summary of the method: as §1

WPMY1-TP53BP1-CLTA = tested on: WPMY1-TP53BP1-CLTA
Summary of the method: as §1

WPMY1-TUBA1B-RELA = tested on: WPMY1-TUBA1B-RELA
Summary of the method: as §1

Measured: phenotypically active

C[C@]12CC[C@@H]3c4ccc(O)cc4CC[C@H]3[C@@H]1CCC2=O [estrone]
inactive: A549-ACTB-RAB5A 0 | A549-CANX-COX4 0 | A549-GM130-SQSTM1 0 | A549-TP53BP1-CLTA 0 | A549-TUBA1B-RELA 0 | HepG2-ACTB-RAB5A 0 | HepG2-CANX-COX4 0 | HepG2-GM130-SQSTM1 0 | HepG2-TP53BP1-CLTA 0 | HepG2-TUBA1B-RELA 0 | WPMY1-ACTB-RAB5A 0 | WPMY1-CANX-COX4 0 | WPMY1-GM130-SQSTM1 0 | WPMY1-TP53BP1-CLTA 0 | WPMY1-TUBA1B-RELA 0

C=C[C@H]1[C@H](O[C@@H]2O[C@H](CO)[C@@H](O)[C@H](O)[C@H]2O)OC=C2C(=O)NCC[C@H]21 [Bakankosine]
inactive: A549-ACTB-RAB5A 0 | A549-CANX-COX4 0 | A549-GM130-SQSTM1 0 | A549-TP53BP1-CLTA 0 | A549-TUBA1B-RELA 0 | HepG2-ACTB-RAB5A 0 | HepG2-CANX-COX4 0 | HepG2-GM130-SQSTM1 0 | HepG2-TP53BP1-CLTA 0 | HepG2-TUBA1B-RELA 0 | WPMY1-ACTB-RAB5A 0 | WPMY1-CANX-COX4 0 | WPMY1-GM130-SQSTM1 0 | WPMY1-TP53BP1-CLTA 0 | WPMY1-TUBA1B-RELA 0

CCOC(=O)[C@H](CCc1ccccc1)N[C@@H](C)C(=O)N1[C@H](C(=O)O)C[C@@H]2CCC[C@@H]21 [ramipril]
inactive: A549-ACTB-RAB5A 0 | A549-CANX-COX4 0 | A549-GM130-SQSTM1 0 | A549-TP53BP1-CLTA 0 | A549-TUBA1B-RELA 0 | HepG2-ACTB-RAB5A 0 | HepG2-CANX-COX4 0 | HepG2-GM130-SQSTM1 0 | HepG2-TP53BP1-CLTA 0 | HepG2-TUBA1B-RELA 0 | WPMY1-ACTB-RAB5A 0 | WPMY1-CANX-COX4 0 | WPMY1-GM130-SQSTM1 0 | WPMY1-TP53BP1-CLTA 0 | WPMY1-TUBA1B-RELA 0

CCC(NC(C)C)C(O)c1ccc(O)c(O)c1 (stereo not given) [isoetharine]
inactive: A549-ACTB-RAB5A 0 | A549-CANX-COX4 0 | A549-GM130-SQSTM1 0 | A549-TP53BP1-CLTA 0 | A549-TUBA1B-RELA 0 | HepG2-ACTB-RAB5A 0 | HepG2-CANX-COX4 0 | HepG2-GM130-SQSTM1 0 | HepG2-TP53BP1-CLTA 0 | HepG2-TUBA1B-RELA 0 | WPMY1-ACTB-RAB5A 0 | WPMY1-CANX-COX4 0 | WPMY1-GM130-SQSTM1 0 | WPMY1-TP53BP1-CLTA 0 | WPMY1-TUBA1B-RELA 0

COc1ccc(CN(CCN(C)C)c2ccccn2)cc1 [mepyramine]
inactive: A549-ACTB-RAB5A 0 | A549-CANX-COX4 0 | A549-GM130-SQSTM1 0 | A549-TP53BP1-CLTA 0 | A549-TUBA1B-RELA 0 | HepG2-ACTB-RAB5A 0 | HepG2-CANX-COX4 0 | HepG2-GM130-SQSTM1 0 | HepG2-TP53BP1-CLTA 0 | HepG2-TUBA1B-RELA 0 | WPMY1-ACTB-RAB5A 0 | WPMY1-CANX-COX4 0 | WPMY1-GM130-SQSTM1 0 | WPMY1-TP53BP1-CLTA 0 | WPMY1-TUBA1B-RELA 0

O=S(=O)(NCCSSCCNS(=O)(=O)c1cc(Cl)ccc1Cl)c1cc(Cl)ccc1Cl
inactive: A549-ACTB-RAB5A 0 | A549-CANX-COX4 0 | A549-GM130-SQSTM1 0 | A549-TP53BP1-CLTA 0 | A549-TUBA1B-RELA 0 | HepG2-ACTB-RAB5A 0 | HepG2-CANX-COX4 0 | HepG2-GM130-SQSTM1 0 | HepG2-TP53BP1-CLTA 0 | HepG2-TUBA1B-RELA 0 | WPMY1-ACTB-RAB5A 0 | WPMY1-CANX-COX4 0 | WPMY1-GM130-SQSTM1 0 | WPMY1-TP53BP1-CLTA 0 | WPMY1-TUBA1B-RELA 0

O=[N+]([O-])c1cc([N+](=O)[O-])c(/C=C/c2ccc(Cl)c(Cl)c2)cc1/C=C/c1ccc(Cl)c(Cl)c1
inactive: A549-ACTB-RAB5A 0 | A549-CANX-COX4 0 | A549-GM130-SQSTM1 0 | A549-TP53BP1-CLTA 0 | A549-TUBA1B-RELA 0 | HepG2-ACTB-RAB5A 0 | HepG2-CANX-COX4 0 | HepG2-GM130-SQSTM1 0 | HepG2-TP53BP1-CLTA 0 | HepG2-TUBA1B-RELA 0 | WPMY1-ACTB-RAB5A 0 | WPMY1-CANX-COX4 0 | WPMY1-GM130-SQSTM1 0 | WPMY1-TP53BP1-CLTA 0 | WPMY1-TUBA1B-RELA 0

CCN(c1ccccc1)c1cc(NC)[n+](C)c(C)n1
inactive: A549-ACTB-RAB5A 0 | A549-CANX-COX4 0 | A549-GM130-SQSTM1 0 | A549-TP53BP1-CLTA 0 | A549-TUBA1B-RELA 0 | HepG2-ACTB-RAB5A 0 | HepG2-CANX-COX4 0 | HepG2-GM130-SQSTM1 0 | HepG2-TP53BP1-CLTA 0 | HepG2-TUBA1B-RELA 0 | WPMY1-ACTB-RAB5A 0 | WPMY1-CANX-COX4 0 | WPMY1-GM130-SQSTM1 0 | WPMY1-TP53BP1-CLTA 0 | WPMY1-TUBA1B-RELA 0

C[C@@H]1O[C@@H](O[C@H]2[C@H](Oc3cc(O)c4c(c3)O[C@H](c3ccc(O)cc3)CC4=O)O[C@H](CO)[C@@H](O)[C@@H]2O)[C@H](O)[C@H](O)[C@H]1O [Naringin hydrate]
inactive: A549-ACTB-RAB5A 0 | A549-CANX-COX4 0 | A549-GM130-SQSTM1 0 | A549-TP53BP1-CLTA 0 | A549-TUBA1B-RELA 0 | HepG2-ACTB-RAB5A 0 | HepG2-CANX-COX4 0 | HepG2-GM130-SQSTM1 0 | HepG2-TP53BP1-CLTA 0 | HepG2-TUBA1B-RELA 0 | WPMY1-ACTB-RAB5A 0 | WPMY1-CANX-COX4 0 | WPMY1-GM130-SQSTM1 0 | WPMY1-TP53BP1-CLTA 0 | WPMY1-TUBA1B-RELA 0

Cc1ccc(Cl)c(Nc2ccccc2C(=O)O)c1Cl [meclofenamic-acid]
inactive: A549-ACTB-RAB5A 0 | A549-CANX-COX4 0 | A549-GM130-SQSTM1 0 | A549-TP53BP1-CLTA 0 | A549-TUBA1B-RELA 0 | HepG2-ACTB-RAB5A 0 | HepG2-CANX-COX4 0 | HepG2-GM130-SQSTM1 0 | HepG2-TP53BP1-CLTA 0 | HepG2-TUBA1B-RELA 0 | WPMY1-ACTB-RAB5A 0 | WPMY1-CANX-COX4 0 | WPMY1-GM130-SQSTM1 0 | WPMY1-TP53BP1-CLTA 0 | WPMY1-TUBA1B-RELA 0

CC(c1cc2ccccc2s1)N(O)C(N)=O (stereo not given) [zileuton]
inactive: A549-ACTB-RAB5A 0 | A549-CANX-COX4 0 | A549-GM130-SQSTM1 0 | A549-TP53BP1-CLTA 0 | A549-TUBA1B-RELA 0 | HepG2-ACTB-RAB5A 0 | HepG2-CANX-COX4 0 | HepG2-GM130-SQSTM1 0 | HepG2-TP53BP1-CLTA 0 | HepG2-TUBA1B-RELA 0 | WPMY1-ACTB-RAB5A 0 | WPMY1-CANX-COX4 0 | WPMY1-GM130-SQSTM1 0 | WPMY1-TP53BP1-CLTA 0 | WPMY1-TUBA1B-RELA 0

C=CCc1ccccc1OC[C@@H](O)CNC(C)C [Alprenolol hydrochloride]
inactive: A549-ACTB-RAB5A 0 | A549-CANX-COX4 0 | A549-GM130-SQSTM1 0 | A549-TP53BP1-CLTA 0 | A549-TUBA1B-RELA 0 | HepG2-ACTB-RAB5A 0 | HepG2-CANX-COX4 0 | HepG2-GM130-SQSTM1 0 | HepG2-TP53BP1-CLTA 0 | HepG2-TUBA1B-RELA 0 | WPMY1-ACTB-RAB5A 0 | WPMY1-CANX-COX4 0 | WPMY1-GM130-SQSTM1 0 | WPMY1-TP53BP1-CLTA 0 | WPMY1-TUBA1B-RELA 0
